Where “and” joins values, the source holds several entries; their conditions need not be identical. Equal entries are not always repeated. Results filed as inconclusive are left out. A structure can be active in one record and inactive in another. Calls of active or inactive are those of the source. The calls were made as follows, unless noted: active = hit-call score of the fitted dose curve at least 0.9, where 1 is the maximum; inconclusive = response in the unintended direction; inactive = score below 0.9.
Legend:
[1] = BSK_3C_VCAM1: BioMAP Diversity Plus: 3C Assay for Vascular cell adhesion molecule 1 (VCAM1) Biomarker Activity (AID 2282999; active = hit-call score of the fitted dose curve at least 0.9, where 1 is the maximum; inactive = score below 0.9); details: BioMAP 3C HUVEC, VCAM1 ELISA, cytokine-stimulated; actives raise or lower the signal
How it was run: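 Human umbilical vein endothelial cells (3C system), biomarker read by ELISA 24 h after dosing; bidirectional fit against DMSO baseline. Cytotoxicity tracked by SRB total-protein staining in parallel cultures at biomarker time.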

[2] = BSK_4H_Eotaxin3: BioMAP Diversity Plus: 4H Assay for Eotaxin 3 Biomarker Activity (AID 2283000; active = hit-call score of the fitted dose curve at least 0.9, where 1 is the maximum; inactive = score below 0.9); details: primary human endothelial cells (HUVEC); actives raise or lower the signal
How it was run: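 Eotaxin-3 (CCL26) levels were measured by ELISA in HUVEC primary cultures 24 h post-dosing. Gain or loss of signal was fitted in both directions, with DMSO serving as baseline and negative control.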

[3] = molecular target: human Peroxisome Proliferator-activated Receptor delta (PPARd), PPARD (gene 5467) (UniProt Q03181); assay: ATG_PPARd_TRANS: Attagene TRANS-FACTORIAL HepG2 Assay for human Peroxisome Proliferator-activated Receptor delta (PPARd) (AID 2283002)
Sequence of human Peroxisome Proliferator-activated Receptor delta (PPARd), PPARD (gene 5467) (Q03181 whole entry, looked up, the tested form may be a part): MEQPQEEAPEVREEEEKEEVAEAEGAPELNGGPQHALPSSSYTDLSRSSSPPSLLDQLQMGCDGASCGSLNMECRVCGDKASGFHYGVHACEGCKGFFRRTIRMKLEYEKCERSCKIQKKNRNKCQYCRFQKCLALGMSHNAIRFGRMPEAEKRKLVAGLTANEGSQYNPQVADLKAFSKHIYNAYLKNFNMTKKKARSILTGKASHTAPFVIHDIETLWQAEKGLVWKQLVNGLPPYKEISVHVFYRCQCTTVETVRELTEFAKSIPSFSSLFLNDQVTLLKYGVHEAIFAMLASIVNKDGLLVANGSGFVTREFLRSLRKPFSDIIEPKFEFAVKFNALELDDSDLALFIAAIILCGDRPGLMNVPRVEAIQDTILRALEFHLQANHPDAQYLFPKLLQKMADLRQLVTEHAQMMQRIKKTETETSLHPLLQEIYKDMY
How it was run: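 HepG2 cells transiently transfected with GAL4-UAS multiplexed reporter units driven by exogenous chimeric NR-GAL4 proteins; 24 h compound exposure. Reporter mRNA measured by RT-PCR, 6-FAM primer extension, HpaI digestion and capillary electrophoresis; gain of signal fitted relative to DMSO.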

[4] = read-out: Intercellular Adhesion Molecule 1 (ICAM1), ICAM1 (gene 3383); assay: BSK_3C_ICAM1: BioMAP Diversity Plus: 3C Assay for Intercellular Adhesion Molecule 1 (ICAM1) Biomarker Activity (AID 2283003; active = hit-call score of the fitted dose curve at least 0.9, where 1 is the maximum; inactive = score below 0.9); details: primary human endothelial cells (HUVEC); actives raise or lower the signal
How it was run: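 HUVEC primary cells stimulated under 3C conditions; ICAM1 measured by ELISA 24 h after compound dosing. Curves fitted bidirectionally against the DMSO baseline. Overt cytotoxicity checked by SRB staining of parallel cultures.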

[5] = molecular target: human Retinoic Acid Receptor beta (RARb), RARB (gene 5915) (UniProt P10826); assay: ATG_RARb_TRANS: Attagene TRANS-FACTORIAL HepG2 Assay for human Retinoic Acid Receptor beta (AID 2283004)
Sequence of human Retinoic Acid Receptor beta (RARb), RARB (gene 5915) (P10826 whole entry, looked up, the tested form may be a part): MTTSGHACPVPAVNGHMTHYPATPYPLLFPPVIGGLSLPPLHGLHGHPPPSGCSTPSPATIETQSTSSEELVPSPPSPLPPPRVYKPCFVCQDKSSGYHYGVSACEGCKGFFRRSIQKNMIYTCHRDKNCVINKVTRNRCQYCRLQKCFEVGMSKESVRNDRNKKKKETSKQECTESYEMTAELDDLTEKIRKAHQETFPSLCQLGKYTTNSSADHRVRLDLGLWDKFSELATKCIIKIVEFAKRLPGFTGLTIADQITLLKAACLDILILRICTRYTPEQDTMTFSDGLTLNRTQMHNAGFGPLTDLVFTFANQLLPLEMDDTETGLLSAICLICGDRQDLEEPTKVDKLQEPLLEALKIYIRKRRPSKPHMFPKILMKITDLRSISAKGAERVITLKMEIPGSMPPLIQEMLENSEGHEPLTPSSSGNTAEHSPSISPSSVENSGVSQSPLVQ
How it was run: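 HepG2 cells were transiently transfected with GAL4-UAS reporter units that report activity of exogenous chimeric NR-Gal4 proteins, then exposed to compound for 24 h. Reporter mRNA was quantified by RT-PCR with capillary electrophoresis fluorescence, as gain of signal over DMSO.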

[6] = molecular target: Retinoic acid receptor alpha (Homo sapiens) (UniProt P10276); assay: ATG_RARa_TRANS: Attagene TRANS-FACTORIAL HepG2 Assay for human Retinoic Acid Receptor alpha (RARa) (AID 2283005)
Sequence of Retinoic acid receptor alpha (Homo sapiens) (P10276 whole entry, looked up, the tested form may be a part): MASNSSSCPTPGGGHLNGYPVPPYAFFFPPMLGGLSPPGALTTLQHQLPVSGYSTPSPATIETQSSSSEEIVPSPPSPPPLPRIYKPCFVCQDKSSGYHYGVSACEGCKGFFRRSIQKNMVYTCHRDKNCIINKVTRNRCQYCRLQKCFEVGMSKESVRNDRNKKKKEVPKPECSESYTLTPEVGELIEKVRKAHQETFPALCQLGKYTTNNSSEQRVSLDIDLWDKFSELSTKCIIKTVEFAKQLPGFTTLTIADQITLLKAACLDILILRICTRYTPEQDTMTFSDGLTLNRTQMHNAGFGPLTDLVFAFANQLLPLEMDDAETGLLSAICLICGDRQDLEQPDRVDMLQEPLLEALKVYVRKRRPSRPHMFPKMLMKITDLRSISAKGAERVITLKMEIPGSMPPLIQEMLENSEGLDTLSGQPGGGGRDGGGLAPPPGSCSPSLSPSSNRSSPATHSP
How it was run: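 HepG2 transiently transfected with multiplex GAL4-UAS reporter units including a human RARa–GAL4 chimera; 24 h compound exposure. Reporter mRNA quantified by RT-PCR, 6-FAM labeling and capillary electrophoresis; gain of signal versus DMSO.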

[7] = BSK_3C_Proliferation: Cell Proliferation Assessment in the BioMAP Diversity Plus: 3C Assay (AID 2283006; active = hit-call score of the fitted dose curve at least 0.9, where 1 is the maximum; inactive = score below 0.9;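 as to AC50: potency may reflect either rise or fall in cell number versus DMSO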); details: primary human endothelial cells (HUVEC)
How it was run: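 Subconfluent HUVEC (3C system) cultured with chemical; relative cell number read at 48 h by sulforhodamine B total-protein staining (0.1% SRB after 10% TCA fixation, 560 nm). Bidirectional fit relative to DMSO.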

[8] = molecular target: Peroxisome proliferator-activated receptor gamma (Homo sapiens) (UniProt P37231); assay: ATG_PPARg_TRANS: Attagene TRANS-FACTORIAL HepG2 Assay for human Peroxisome Proliferator-activated Receptor-gamma (PPARg) (AID 2283007)
How it was run: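 Twenty-four hours after chemical dosing of transiently transfected HepG2 cells, isolated RNA was converted to cDNA, reporter sequences amplified and 6-FAM-labelled, then HpaI-digested and analysed by capillary electrophoresis. Signal increase against DMSO was fitted.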

[9] = molecular target: Nuclear receptor subfamily 1 group I member 2 (Homo sapiens) (UniProt O75469); assay: ATG_PXR_TRANS: Attagene TRANS-FACTORIAL HepG2 Assay for human Pregnane X Receptor (PXR) (AID 2283008)
How it was run: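 Measures mRNA induction of a GAL4-UAS-driven reporter in human HepG2 cells transiently expressing PXR fused to Gal4, following 24 h treatment. DMSO served as negative control and baseline.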

[10] = molecular target: human Retinoic Acid Receptor gamma (RARg), RARG (gene 5916) (UniProt P13631); assay: ATG_RARg_TRANS: Attagene TRANS-FACTORIAL HepG2 Assay for human Retinoic Acid Receptor gamma (RARg) (AID 2283009)
Sequence of human Retinoic Acid Receptor gamma (RARg), RARG (gene 5916) (P13631 whole entry, looked up, the tested form may be a part): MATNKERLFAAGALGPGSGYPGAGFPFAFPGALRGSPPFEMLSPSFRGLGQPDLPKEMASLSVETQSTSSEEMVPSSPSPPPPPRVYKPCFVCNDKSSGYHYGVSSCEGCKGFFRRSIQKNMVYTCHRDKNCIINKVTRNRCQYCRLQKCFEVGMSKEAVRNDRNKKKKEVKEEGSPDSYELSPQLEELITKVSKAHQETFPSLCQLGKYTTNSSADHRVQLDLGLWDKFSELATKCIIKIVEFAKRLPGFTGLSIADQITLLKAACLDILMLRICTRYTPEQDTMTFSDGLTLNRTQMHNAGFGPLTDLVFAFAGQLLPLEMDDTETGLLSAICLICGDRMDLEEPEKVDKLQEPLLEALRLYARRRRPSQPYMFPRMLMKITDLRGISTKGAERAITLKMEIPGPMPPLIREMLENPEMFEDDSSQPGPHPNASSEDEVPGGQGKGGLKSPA
How it was run: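 HepG2 transiently transfected with GAL4-UAS reporter units and chimeric NR-Gal4 constructs; 24 h compound exposure. Reporter mRNA quantified by RT-PCR, FAM labeling, HpaI digestion and capillary electrophoresis; gain-of-signal versus DMSO.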

[11] = molecular target: human Retinoid X Receptor beta (RXRb), RXRB (gene 6257) (UniProt P28702); assay: ATG_RXRb_TRANS: Attagene TRANS-FACTORIAL HepG2 Assay for human Retinoid X Receptor beta (RXRb) (AID 2283013)
Sequence of human Retinoid X Receptor beta (RXRb), RXRB (gene 6257) (P28702 whole entry, looked up, the tested form may be a part): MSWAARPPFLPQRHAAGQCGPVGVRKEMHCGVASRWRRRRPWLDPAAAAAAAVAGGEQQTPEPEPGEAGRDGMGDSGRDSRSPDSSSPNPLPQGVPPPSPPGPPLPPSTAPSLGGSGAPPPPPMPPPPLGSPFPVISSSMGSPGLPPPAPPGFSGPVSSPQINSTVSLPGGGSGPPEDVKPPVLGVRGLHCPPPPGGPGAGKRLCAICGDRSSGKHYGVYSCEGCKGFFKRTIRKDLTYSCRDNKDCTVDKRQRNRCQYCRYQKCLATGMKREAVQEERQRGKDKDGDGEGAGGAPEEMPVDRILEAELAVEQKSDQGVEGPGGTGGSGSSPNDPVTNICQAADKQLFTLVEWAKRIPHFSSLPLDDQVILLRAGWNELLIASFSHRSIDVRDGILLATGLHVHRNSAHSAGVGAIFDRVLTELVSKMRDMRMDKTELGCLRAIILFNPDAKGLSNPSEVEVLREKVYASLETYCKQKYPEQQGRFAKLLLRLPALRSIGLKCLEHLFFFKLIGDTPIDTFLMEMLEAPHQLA
How it was run: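 HepG2 cells were transiently transfected with multiplexed GAL4-UAS reporters and a chimeric RXRb-Gal4 construct, then exposed for 24 h. Reporter mRNA was quantified by RT-PCR, FAM labeling, HpaI digestion and capillary electrophoresis; gain of signal was scored against DMSO.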

[12] = read-out: E-selectin (Homo sapiens) (UniProt P16581); assay: BSK_3C_Eselectin: BioMAP Diversity Plus: 3C Assay for Eselectin Biomarker Activity (AID 2283015; active = hit-call score of the fitted dose curve at least 0.9, where 1 is the maximum; inactive = score below 0.9); details: primary human endothelial cells (HUVEC); actives raise or lower the signal
How it was run: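 Primary human umbilical vein endothelial cells (3C system), read 24 h after compound addition; E-selectin measured by ELISA. Bidirectional curve fitting against DMSO baseline; cytotoxicity by parallel SRB total-protein staining.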

[13] = read-out: Interleukin-1 alpha (IL1a), IL1A (gene 3552); assay: BSK_BE3C_IL1a: BioMAP Diversity Plus: BE3C Assay for Interleukin-1 alpha (IL1a) Biomarker Activity (AID 2283016; active = hit-call score of the fitted dose curve at least 0.9, where 1 is the maximum; inactive = score below 0.9); details: primary human bronchial epithelial cells; actives raise or lower the signal
How it was run: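 Human primary bronchial epithelial cells, 24 h chemical exposure; IL-1a quantified by ELISA, fitted bidirectionally against DMSO. Cytotoxicity assessed in parallel by SRB total-protein staining at the time of measurement.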

[14] = read-out: Monocyte Chemoattractant Protein-1 (MCP1), CCL2 (gene 6347); assay: BSK_3C_MCP1: BioMAP Diversity Plus: 3C Assay for Monocyte Chemoattractant Protein-1 (MCP1) Biomarker Activity (AID 2283017; active = hit-call score of the fitted dose curve at least 0.9, where 1 is the maximum; inactive = score below 0.9); details: primary human endothelial cells (HUVEC); actives raise or lower the signal
How it was run: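 Human umbilical vein endothelial cells (3C system) exposed to chemicals for 24 h; MCP-1 quantified by ELISA against the DMSO baseline with bidirectional fitting, and parallel SRB staining used to assess cytotoxicity.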

[15] = read-out: Monocyte Chemoattractant Protein-1 (MCP1), CCL2 (gene 6347); assay: BSK_4H_MCP1: BioMAP Diversity Plus: 4H Assay for Monocyte Chemoattractant Protein-1 (MCP1) Biomarker Activity (AID 2283018; active = hit-call score of the fitted dose curve at least 0.9, where 1 is the maximum; inactive = score below 0.9); details: primary human endothelial cells (HUVEC); actives raise or lower the signal
How it was run: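 Human umbilical vein endothelial cells (4H system) exposed to chemicals for 24 h in 96-well format. MCP-1 measured by ELISA; bidirectional fitting against DMSO, with SRB total-protein staining in parallel cultures for cytotoxicity.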

[16] = molecular target: human Thyroid Receptor alpha (THRa1), THRA (gene 7067) (UniProt P10827); assay: ATG_THRa1_TRANS: Attagene TRANS-FACTORIAL HepG2 Assay for human Thyroid Receptor alpha (THRa1) (AID 2283014)
Sequence of human Thyroid Receptor alpha (THRa1), THRA (gene 7067) (P10827 whole entry, looked up, the tested form may be a part): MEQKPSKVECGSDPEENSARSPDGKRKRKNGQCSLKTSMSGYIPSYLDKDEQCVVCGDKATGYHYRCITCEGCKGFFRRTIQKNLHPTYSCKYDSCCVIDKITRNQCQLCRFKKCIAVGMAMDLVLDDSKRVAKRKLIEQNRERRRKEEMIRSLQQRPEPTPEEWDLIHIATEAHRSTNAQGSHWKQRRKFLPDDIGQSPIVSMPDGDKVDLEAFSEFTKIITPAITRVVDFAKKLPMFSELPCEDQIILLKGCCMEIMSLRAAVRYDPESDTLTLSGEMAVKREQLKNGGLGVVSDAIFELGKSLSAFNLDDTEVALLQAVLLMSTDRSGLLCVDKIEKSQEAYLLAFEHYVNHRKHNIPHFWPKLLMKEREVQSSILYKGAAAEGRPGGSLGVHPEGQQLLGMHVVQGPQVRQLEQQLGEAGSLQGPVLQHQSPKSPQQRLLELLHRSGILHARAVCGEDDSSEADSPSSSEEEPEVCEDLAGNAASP
How it was run: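 HepG2 cells transiently transfected with chimeric NR-Gal4 and GAL4-UAS reporter units, dosed 24 h. Reporter mRNA quantified by RT-PCR, fluorescent labeling, HpaI digestion and capillary electrophoresis; gain-of-signal fit versus DMSO.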

[17] = molecular target: human Peroxisome Proliferator-activated Receptor alpha (PPARa), PPARA (gene 5465) (UniProt Q07869); assay: ATG_PPARa_TRANS: Attagene TRANS-FACTORIAL HepG2 Assay for human Peroxisome Proliferator-activated Receptor alpha (PPARa) (AID 2283001);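 as to AC50: potency for gain of reporter signal over DMSO so agonist or activator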
Sequence of human Peroxisome Proliferator-activated Receptor alpha (PPARa), PPARA (gene 5465) (Q07869 whole entry, looked up, the tested form may be a part): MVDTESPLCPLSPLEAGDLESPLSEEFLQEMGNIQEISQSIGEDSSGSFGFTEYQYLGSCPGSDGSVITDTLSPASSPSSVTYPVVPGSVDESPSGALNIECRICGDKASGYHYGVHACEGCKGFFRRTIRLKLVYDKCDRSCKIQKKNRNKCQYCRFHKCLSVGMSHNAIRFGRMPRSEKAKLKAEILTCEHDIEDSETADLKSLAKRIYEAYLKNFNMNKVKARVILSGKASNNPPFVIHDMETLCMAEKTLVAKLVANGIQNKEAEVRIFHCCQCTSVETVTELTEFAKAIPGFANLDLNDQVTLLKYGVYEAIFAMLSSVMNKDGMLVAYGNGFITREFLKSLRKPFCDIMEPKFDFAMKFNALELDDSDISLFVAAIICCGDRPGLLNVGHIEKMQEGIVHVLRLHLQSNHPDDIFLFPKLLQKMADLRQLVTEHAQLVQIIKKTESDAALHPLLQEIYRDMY
How it was run: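 HepG2 cells transiently transfected with multiplexed GAL4-UAS reporters driven by exogenous chimeric NR-Gal4 proteins; reporter mRNA measured after 24 h dosing. Read-out by RT-PCR, 6-FAM labelling, HpaI digestion and capillary electrophoresis; gain of signal versus DMSO.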

[18] = molecular target: human RAR-related Orphan Receptor gamma (RORg), RORC (gene 6097) (UniProt P51449); assay: ATG_RORg_TRANS: Attagene TRANS-FACTORIAL HepG2 Assay for human RAR-related Orphan Receptor gamma (RORg) (AID 2283011)
Sequence of human RAR-related Orphan Receptor gamma (RORg), RORC (gene 6097) (P51449 whole entry, looked up, the tested form may be a part): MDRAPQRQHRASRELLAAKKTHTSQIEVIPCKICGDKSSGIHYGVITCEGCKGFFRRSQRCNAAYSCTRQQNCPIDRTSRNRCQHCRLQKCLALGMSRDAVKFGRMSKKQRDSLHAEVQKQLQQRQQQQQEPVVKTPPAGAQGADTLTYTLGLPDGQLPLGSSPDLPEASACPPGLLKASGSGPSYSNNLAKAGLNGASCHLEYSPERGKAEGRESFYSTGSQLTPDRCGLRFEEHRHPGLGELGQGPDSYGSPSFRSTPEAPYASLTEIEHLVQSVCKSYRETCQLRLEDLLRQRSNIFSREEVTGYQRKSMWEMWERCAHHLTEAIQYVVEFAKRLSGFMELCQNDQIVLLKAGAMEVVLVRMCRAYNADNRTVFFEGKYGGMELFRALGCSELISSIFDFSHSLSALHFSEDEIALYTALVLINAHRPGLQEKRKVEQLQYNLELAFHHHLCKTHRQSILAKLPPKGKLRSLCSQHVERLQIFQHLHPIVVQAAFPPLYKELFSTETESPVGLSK
How it was run: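 HepG2 cells transiently transfected with GAL4-UAS reporter units and chimeric RORg-Gal4 construct; after 24 h chemical exposure, reporter mRNA measured by RT-PCR with fluorescent capillary electrophoresis, gain of signal fitted against DMSO.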

[19] = molecular target: human RAR-related Orphan Receptor beta (RORb), RORB (gene 6096) (UniProt Q92753); assay: ATG_RORb_TRANS: Attagene TRANS-FACTORIAL HepG2 Assay for human RAR-related Orphan Receptor beta (RORb) (AID 2283010)
Sequence of human RAR-related Orphan Receptor beta (RORb), RORB (gene 6096) (Q92753 whole entry, looked up, the tested form may be a part): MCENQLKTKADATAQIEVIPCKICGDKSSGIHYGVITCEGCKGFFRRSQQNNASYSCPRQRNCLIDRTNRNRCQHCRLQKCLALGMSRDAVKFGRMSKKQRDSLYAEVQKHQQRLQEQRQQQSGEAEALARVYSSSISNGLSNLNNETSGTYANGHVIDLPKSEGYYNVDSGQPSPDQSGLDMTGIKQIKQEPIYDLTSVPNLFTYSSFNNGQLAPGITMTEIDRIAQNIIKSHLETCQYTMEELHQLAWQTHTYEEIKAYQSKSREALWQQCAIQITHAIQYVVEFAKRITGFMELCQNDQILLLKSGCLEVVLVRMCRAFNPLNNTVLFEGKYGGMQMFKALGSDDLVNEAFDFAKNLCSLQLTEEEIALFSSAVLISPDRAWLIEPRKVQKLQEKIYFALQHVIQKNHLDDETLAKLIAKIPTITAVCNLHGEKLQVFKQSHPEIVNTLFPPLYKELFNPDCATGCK
How it was run: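 HepG2 cells transiently transfected with GAL4-UAS reporter units expressing chimeric NR-Gal4 protein; reporter mRNA measured 24 h after dosing by RT-PCR, 6-FAM labelling and capillary electrophoresis. Gain-of-signal fitted relative to DMSO baseline.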

Measured: AC50

Sequence of E-selectin (Homo sapiens) (P16581 whole entry, looked up): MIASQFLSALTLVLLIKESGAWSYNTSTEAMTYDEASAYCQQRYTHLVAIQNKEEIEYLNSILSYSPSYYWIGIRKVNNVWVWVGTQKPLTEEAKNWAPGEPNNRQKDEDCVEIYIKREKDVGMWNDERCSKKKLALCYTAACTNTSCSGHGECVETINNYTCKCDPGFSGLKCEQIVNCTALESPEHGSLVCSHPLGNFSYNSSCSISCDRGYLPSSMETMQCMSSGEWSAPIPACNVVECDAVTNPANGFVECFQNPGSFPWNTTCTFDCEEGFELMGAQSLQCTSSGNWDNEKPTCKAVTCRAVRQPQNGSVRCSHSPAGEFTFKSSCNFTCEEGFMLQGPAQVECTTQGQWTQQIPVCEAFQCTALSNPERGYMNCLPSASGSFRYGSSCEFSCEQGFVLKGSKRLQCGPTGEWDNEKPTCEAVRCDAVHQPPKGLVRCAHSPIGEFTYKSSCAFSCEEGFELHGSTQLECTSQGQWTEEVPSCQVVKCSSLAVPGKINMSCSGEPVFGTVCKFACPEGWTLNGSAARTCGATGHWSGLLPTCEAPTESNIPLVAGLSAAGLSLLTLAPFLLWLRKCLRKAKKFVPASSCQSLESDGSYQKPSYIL

Cc1ccccc1CO[C@@H]1C[C@@]2(C(C)C)CC[C@]1(C)O2
active: [8] 32.3 µM | [9] 5.24 µM
not listed: [16] | [17] | [18] | [19]
inactive: all other assays above

CO/C=C(/C(=O)OC)c1ccccc1COc1cccc(C(F)(F)F)n1
active: [1] 20 µM | [2] 16.5 µM | [7] 1.82 µM | [8] 5.74 µM | [9] 0.264 µM | [11] 13.2 µM | [12] 7.64 µM | [14] 7.3 µM
inactive: [4] | [10] | [16] | [13] | [15]

Oc1ccc(Cl)cc1Cl
not listed: [3] | [5] | [6] | [9] | [10] | [11] | [18] | [19]
inactive: all other assays above

OCC(O)CO
active: [17] 36.7 µM | [8] 50 µM
inactive: [3] | [5] | [6] | [8] | [9] | [10] | [18] | [11]

N#Cc1ccc(N(CC(N)=O)CC(F)(F)F)cc1C(F)(F)F
not listed: [3] | [6] | [11] | [16] | [17] | [19]
inactive: all other assays above

CCOC(=O)C(O)(c1ccc(Cl)cc1)c1ccc(Cl)cc1
inactive: [3] | [10] | [11] | [16] | [13]
active: [1] 34.7 µM | [2] 34.6 µM | [4] 37.9 µM | [7] 30.1 µM | [8] 11.1 µM | [9] 18.3 µM | [12] 32 µM | [14] 31 µM | [15] 25.3 µM

CCOCCOC(C)=O
not listed: [5] | [6] | [10] | [17] | [18] | [19]
inactive: all other assays above

O=C(N[C@H]1CN2CCC1CC2)c1cc2ccoc2cn1
not listed: [3] | [5] | [6] | [8] | [10] | [16] | [18] | [19]
inactive: all other assays above

Nc1ccc(-c2ccc(N)cc2)cc1
active: [11] 27.5 µM
not listed: [3] | [6] | [16] | [17] | [18]
inactive: all other assays above

Cc1cccc(C)c1N
inactive: [1] | [2] | [4] | [7] | [12] | [13] | [14] | [15]

Oc1ccc(C(c2ccc(O)cc2)(C(F)(F)F)C(F)(F)F)cc1
inactive: [3] | [8] | [19] | [16]
active: [1] 33.6 µM | [2] 34.8 µM | [4] 38.3 µM | [7] 12.8 µM | [9] 6 µM [middle of 4 runs] | [11] 5 µM [middle of 4 runs] | [12] 30.1 µM | [13] 30.8 µM | [14] 19.9 µM | [15] 14 µM

C[C@]12CCC(=O)C=C1CC[C@@H]1[C@@H]2CC[C@]2(C)C(=O)CC[C@@H]12
inactive: [1] | [2] | [3] | [4] | [5] | [6] | [7] | [8] | [9] | [10] | [18] | [11] | [16] | [12] | [13] | [14] | [15]
active: [9] 7.27 µM and 26.8 µM

— PubChem BioAssay (EPA / NIEHS)
